According to PubChem BioAssay AID1159580 (chemical genetic matrix, 2015):
Several values for one entry are separate records, joined by “and”; a condition that tells them apart may be missing. Equal entries are not always repeated. Hit rate of the full screen: of about 5,500 compounds, about 2,000 (36%) were called active. Another 18% or so got no clear call; they are omitted. Cut-off read from the data, not from the text of the source: active = normalized growth mostly below about 0.91 (no sharp cut-off); inconclusive = no clear call, values can overlap the other calls; inactive = mostly above about 0.92. The list shows a part of the results.

Assay: chemical genetic growth profiling, strain panel (AID 1159580);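 note: tested at 20 µM; growth read once vehicle control cultures reached saturation at 30 °C; 1 = growth at the plate median or of vehicle wells; lower values mean less growth of the strain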
Settings: S. cerevisiae deletion strains, growth OD

Measured: normalized growth

C=C[C@H]1CN2CC[C@H]1C[C@H]2[C@H](O)c1ccnc2ccccc12
inactive: locus YAL013W, strain DEP1, active compounds read low 1.01 | locus YAL021C, strain ccr4, active compounds read low 1 | locus YAL026C, strain drs2, active compounds read low 0.995 | locus YAL030W, strain snc1, active compounds read low 0.997 | locus YBL061C, strain skt5, active compounds read low 0.995 | locus YBR009C, strain hhf1, active compounds read low 0.992 | locus YBR021W, strain FUR4, active compounds read low 1.01 | locus YBR023C, strain chs3, active compounds read low 0.992 | locus YBR171W, strain sec66, active compounds read low 1 | locus YBR229C, strain ROT2, active compounds read low 1.01 | locus YBR231C, strain swc5, active compounds read low 0.984 | locus YBR279W, strain paf1, active compounds read low 1 | locus YCL011C, strain gbp2, active compounds read low 1.01 | locus YCL016C, strain dcc1, active compounds read low 0.994 | locus YCL029C, strain bik1, active compounds read low 0.969 | locus YCL061C, strain MRC1, active compounds read low 0.983 | locus YCL069W, strain vba3, active compounds read low 1.01 | locus YCR088W, strain abp1, active compounds read low 1 | locus YDL005C, strain med2, active compounds read low 0.997 | locus YDL035C, strain GPR1, active compounds read low 0.986 | locus YDL040C, strain nat1, active compounds read low 0.999 | locus YDL074C, strain BRE1, active compounds read low 1.04 | locus YDL101C, strain DUN1, active compounds read low 0.988 | locus YDL134C, strain PPH21, active compounds read low 1 | locus YDL185W, strain tfp1, active compounds read low 0.965 | locus YDL192W, strain arf1, active compounds read low 0.979 | locus YDR001C, strain nth1, active compounds read low 0.986 | locus YDR069C, strain doa4, active compounds read low 1.01 | locus YDR101C, strain arx1, active compounds read low 0.985 | locus YDR137W, strain rgp1, active compounds read low 1.02 | locus YDR150W, strain NUM1, active compounds read low 0.966 | locus YDR159W, strain sac3, active compounds read low 0.949 | locus YDR162C, strain NBP2, active compounds read low 1.01 | locus YDR195W, strain ref2 0.959 | locus YDR297W, strain sur2, active compounds read low 1 | locus YDR318W, strain mcm21, active compounds read low 0.989 | locus YDR334W, strain swr1, active compounds read low 1 | locus YDR335W, strain msn5, active compounds read low 0.993 | locus YDR388W, active compounds read low 0.979 | locus YDR392W, strain spt3, active compounds read low 0.999 | locus YDR502C, strain sam2, active compounds read low 0.979 | locus YEL003W, strain gim4, active compounds read low 0.995 | locus YEL037C, strain rad23, active compounds read low 0.993 | locus YEL061C, strain CIN8 (second series), active compounds read low 0.999 | locus YEL061C, strain CIN8, active compounds read low 1 | locus YER015W, strain faa2, active compounds read low 1 | locus YER016W, strain bim1, active compounds read low 0.975 | locus YER110C, active compounds read low 0.976 | locus YER111C, strain swi4, active compounds read low 1.01 | locus YER155C, strain BEM2 (second series), active compounds read low 0.977 | locus YER155C, strain BEM2, active compounds read low 0.98 | locus YER167W, strain BCK2, active compounds read low 1.01 | locus YFR010W, strain ubp6, active compounds read low 1.01 | locus YGL078C, strain dbp3, active compounds read low 0.985 | locus YGL086W, strain mad1, active compounds read low 0.99 | locus YGL167C, strain pmr1, active compounds read low 0.987 | locus YGL173C, strain kem1, active compounds read low 0.977 | locus YGL227W, strain vid30, active compounds read low 1 | locus YGL240W, strain doc1, active compounds read low 0.984 | locus YGL248W, strain PDE1, active compounds read low 1.01 | locus YGL253W, strain hxk2, active compounds read low 1 | locus YGR078C, strain PAC10, active compounds read low 1.01 | locus YGR135W, strain pre9, active compounds read low 0.974 | locus YGR229C, strain SMI1, active compounds read low 1.02 | locus YGR252W, strain gcn5, active compounds read low 0.982 | locus YHR013C, strain ard1, active compounds read low 1 | locus YHR027C, strain rpn1, active compounds read low 0.997 | locus YHR030C, strain SLT2, active compounds read low 1 and 0.969 | locus YHR079C, strain IRE1 (second series), active compounds read low 0.986 | locus YHR079C, strain IRE1, active compounds read low 0.968 | locus YHR094C, strain hxt1, active compounds read low 0.973 | locus YHR129C, strain ARP1, active compounds read low 1.01 | locus YHR142W, strain chs7, active compounds read low 1 | locus YHR200W, strain rpn10, active compounds read low 0.981 | locus YIL066C, strain RNR3, active compounds read low 1 | locus YIL073C, strain SPO22, active compounds read low 0.927 | locus YIL125W, strain kgd1, active compounds read low 0.994 | locus YIR030C, strain dcg1, active compounds read low 0.979 | locus YJL092W, strain hpr5, active compounds read low 0.999 | locus YJL095W, strain BCK1 (second series), active compounds read low 0.998 | locus YJL095W, strain BCK1, active compounds read low 1.04 and 0.962 | locus YJL115W, strain asf1, active compounds read low 1 | locus YJL129C, strain trk1, active compounds read low 0.988 | locus YJL134W, strain LCB3, active compounds read low 0.995 | locus YJL154C, strain vps35, active compounds read low 1 | locus YJL164C, strain tpk1, active compounds read low 1.01 | locus YJL166W, strain qcr8, active compounds read low 0.95 | locus YJL168C, strain set2, active compounds read low 0.986 | locus YJL187C, strain SWE1 (second series), active compounds read low 0.977 | locus YJR043C, strain POL32, active compounds read low 1.01 | locus YJR066W, strain TOR1, active compounds read low 0.942
